# Assay results reported in PubChem BioAssay (NCI).
# This is part of a sample that, as a whole, favours compounds with a hit. Of some 83,000 tested, about 20% had one in any assay.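 Testing used 96-well plates and a 48-hour single-concentration exposure. Example: -40 means 40% of the starting cells died.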 Values without a mark were called inactive. Calls of active or inactive are those of the source. The calls were made as follows: active = growth percent below 10; inactive = the rest.
# System: T-47D breast
# Assay: NCI-60 one-dose screen, 48 h (100 = growth as untreated, 0 = no growth, -100 = all killed)
# Details: 10 µM
row,SMILES,growth
1,Nc1ccc(Sc2ccc3c4c2cccc4c(=O)n2c4ccccc4nc32)cc1,39.6%
2,O=C(c1ccccc1)C(Sc1ccccc1)c1ccccc1 (stereo unspecified),90.8%
3,O=NN(CCCl)C(=O)Nc1ccc(NC(=O)N(CCCl)N=O)cc1,102%
4,Nc1nc(SCC#CCCl)c2[nH]cnc2n1,37.2%
5,NC(=O)C12C(=O)NC(=O)C1(C(=O)O)C21CCCC1 (stereo unspecified),114%
6,C=C[C@]1(C)C=C2C(=O)[C@@]3(O)OC(=O)[C@@]4(CCCC(C)(C)[C@H]34)[C@@]2(O)CC1,-52.8% (active)
7,CCCn1c(=O)c2c(nc(-c3cccc(OCCCCl)c3)n2C)n(CCC)c1=O,15.8%
8,CCCCCCCC/C=C/CCCCCCCCC1=NCCN1CCO,79.7%
9,COc1ccc(CSc2nc3cc(OC)c(OC)cc3c(=O)n2-c2ccc(OC)cc2OC)cc1,75.6%
10,Cc1ccccc1C1=N[C@@H](Cc2ccccc2)C(=O)c2c(nc3ccccn23)N1,104%
11,COc1ccc(-c2ccccc2)cc1C(=O)c1ccc(-c2ccccc2)cc1,85.7%
12,C/C=C\COc1cc(C)c(Cl)cc1Cl,105%
13,CC(C)C[C@H](NC(=O)CCn1ccc2ccccc2c1=O)B(O)O,27.6%
14,COc1ccc(-c2[nH]ncc2/C=C/c2cc(C(F)(F)F)[nH]c(=O)n2)cc1,75.9%
15,c1ccc(COCC[P+](c2ccccc2)(c2ccccc2)c2ccccc2)cc1,12%
16,CC(=O)Oc1c(C)c(C)c2c(c1C)CCC(C)(CC(=O)OCCCCCCCCCCC[P+](c1ccccc1)(c1ccccc1)c1ccccc1)O2 (stereo unspecified),-64.1% (active)
